Among the test systems are NCI-H23 lung; NCI-H226 lung; NCI-H322M lung; HOP-62 NSCLC; NCI-H460 lung; HOP-92 NSCLC; NCI-H522 lung; A549/ATCC NSCLC; 786-0 renal; COLO 205 colon.
Test in all cases: NCI-60 one-dose screen, 48 h (100 = growth as untreated, 0 = no growth, -100 = all killed)
Common to all, as to details: 10 µM unless noted

About 83,000 compounds went through this panel and 20% of them were active in at least one assay; those are over-represented in the sample as a whole.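 Plates (96-well) were seeded with cells, treated with compound at one concentration, and incubated for 48 hours before percent growth was determined.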 Unmarked numbers belong to inactive results. Active and inactive are the calls of the source. How the source made its calls: active means growth percent below 10; inactive means the rest.

As for `c1ccc2c(NCCCN3CCN(CCCNc4c5ccccc5nc5ccccc45)CC3)c3ccccc3nc2c1`, the growth with NCI-H23 lung is -86.2% [100 µM] (active); with NCI-H226 lung, -26.2% [100 µM] (active); in the test with NCI-H322M lung, -33.2% [100 µM] (active); in the test on HOP-62 NSCLC it was -32.5% [100 µM] (active); with NCI-H460 lung, -19.5% [100 µM] (active); in the test with HOP-92 NSCLC it was -26.4% [100 µM] (active). The growth in the test on NCI-H522 lung was -72.1% [100 µM] (active); in the test on A549/ATCC NSCLC, -24.8% [100 µM] (active); in the test on 786-0 renal, -28.5% [100 µM] (active); in the test on COLO 205 colon, -52.6% [100 µM] (active).

As for `O=C(CCCl)OCCOc1ccccc1`, the growth in the test on NCI-H23 lung was 96.2%; in the test on NCI-H226 lung, 104%; with NCI-H322M lung, 97%; in the test with HOP-62 NSCLC it was 105%; in the test on NCI-H460 lung, 104%; in the test with HOP-92 NSCLC, 86.7%. Moreover, the growth in the test with NCI-H522 lung was 98.2%; with A549/ATCC NSCLC, 102%; in the test on 786-0 renal, 99.4%; with COLO 205 colon it was 103%.

Take `Nc1cccc2cccc(O)c12`: the growth in the test on NCI-H23 lung was 90.6%; in the test with NCI-H226 lung it was 96.1%; with NCI-H322M lung, 79.2%; in the test on HOP-62 NSCLC, 104%; in the test on NCI-H460 lung, 86.5%; in the test with HOP-92 NSCLC, 83.8%. Further, the growth was 70.5% in the test on NCI-H522 lung, 106% with A549/ATCC NSCLC, 108% with 786-0 renal and 102% in the test with COLO 205 colon.

As to `O=C(O)CC1=CCCCC1`, the growth in the test with NCI-H23 lung was 98.9%; in the test on NCI-H226 lung, 103%; with NCI-H322M lung it was 98.7%; with HOP-62 NSCLC, 98.3%; in the test on NCI-H460 lung it was 106%; with HOP-92 NSCLC it was 82.8%. Also, the growth is 101% in the test on NCI-H522 lung, 98.5% in the test on A549/ATCC NSCLC, 95.2% in the test on 786-0 renal and 108% in the test on COLO 205 colon.

On to `O=S1(=O)c2ccccc2Oc2ccccc21`, for which the growth is 104% in the test on NCI-H23 lung; 100% with NCI-H226 lung; 101% in the test with NCI-H322M lung; 93.4% in the test on HOP-62 NSCLC; 99% in the test on NCI-H460 lung; 90.4% in the test on HOP-92 NSCLC. Besides, the growth with NCI-H522 lung is 78.2%; in the test on A549/ATCC NSCLC, 95.4%; with 786-0 renal it was 99.9%; in the test with COLO 205 colon, 109%.

As to `CC(=O)c1ccc(C)cc1`, the growth in the test with NCI-H23 lung is 104%; in the test on NCI-H226 lung, 102%; with NCI-H322M lung, 90%; in the test on HOP-62 NSCLC, 107%; in the test on NCI-H460 lung, 106%; in the test on HOP-92 NSCLC, 88.3%. Besides, the growth was 103% in the test with NCI-H522 lung, 114% with A549/ATCC NSCLC, 120% in the test on 786-0 renal and 116% with COLO 205 colon.

With `OCCNc1ccccc1`, the growth with NCI-H23 lung is 95.6%; with NCI-H226 lung, 97.7%; in the test on NCI-H322M lung, 104%; in the test on HOP-62 NSCLC, 105%; in the test with NCI-H460 lung, 106%; in the test on HOP-92 NSCLC, 92.7%. The growth in the test with NCI-H522 lung is 99.5%; in the test with A549/ATCC NSCLC it was 103%; with 786-0 renal it was 99.9%; with COLO 205 colon, 107%.

Turning to `O=C(OC1CCCC1)c1ccccc1Cl`, the growth is 106% in the test on NCI-H23 lung; 104% in the test on NCI-H226 lung; 99.7% with NCI-H322M lung; 97.1% in the test with HOP-62 NSCLC; 101% in the test with NCI-H460 lung; 96.2% with HOP-92 NSCLC. Besides, the growth was 93.1% in the test on NCI-H522 lung, 105% in the test on A549/ATCC NSCLC, 101% in the test with 786-0 renal and 107% in the test on COLO 205 colon.

In the case of `C1C[S+]2CC[S+]1CC2`, the growth is 97.9% with NCI-H23 lung; 98.3% in the test with NCI-H226 lung; 111% in the test on NCI-H322M lung; 104% with HOP-62 NSCLC; 101% in the test with NCI-H460 lung; 111% with HOP-92 NSCLC. Also, the growth with NCI-H522 lung was 98.5%; with A549/ATCC NSCLC, 98.9%; in the test on 786-0 renal it was 111%; in the test on COLO 205 colon it was 116%.

Consider `C1=NCCc2ccccc21`, for which the growth in the test on NCI-H23 lung was 93.8%; in the test with NCI-H226 lung, 85.8%; in the test with NCI-H322M lung it was 105%; in the test on HOP-62 NSCLC, 89.4%; with NCI-H460 lung, 103%; with HOP-92 NSCLC, 92.1%. Moreover, the growth with NCI-H522 lung was 114%; in the test on A549/ATCC NSCLC, 98.5%; in the test with 786-0 renal, 103%; in the test on COLO 205 colon, 101%.

Consider `NNC(=O)N/N=C1\C(=O)N(c2nccs2)C(=O)C(=O)C1c1nc2ccccc2s1` (stereo not given), for which the growth was 95.6% in the test with NCI-H23 lung; 89.1% in the test on NCI-H226 lung; 105% with NCI-H322M lung; 81.3% in the test with HOP-62 NSCLC; 101% with NCI-H460 lung; 98.6% with HOP-92 NSCLC. The growth in the test on NCI-H522 lung is 83.1%; in the test on A549/ATCC NSCLC it was 75.8%; in the test with 786-0 renal, 118%; in the test with COLO 205 colon, 98.6%.

`Cc1ccc(C)c2c1CCC2=O`: the growth is 95.4% in the test on NCI-H23 lung; 91.4% in the test with NCI-H226 lung; 101% in the test with NCI-H322M lung; 93.2% in the test on HOP-62 NSCLC; 97.4% in the test with NCI-H460 lung; 94.7% in the test with HOP-92 NSCLC. In addition, the growth in the test with NCI-H522 lung is 96.7%; in the test on A549/ATCC NSCLC, 114%; in the test with 786-0 renal, 99.6%; in the test on COLO 205 colon, 114%.

On to `CC(=O)C[n+]1ccc(C)cc1Sc1ccccc1C`, for which the growth with NCI-H23 lung was 91%; in the test on NCI-H226 lung it was 107%; with NCI-H322M lung, 102%; with HOP-62 NSCLC it was 99.1%; in the test on NCI-H460 lung, 104%; in the test with HOP-92 NSCLC, 94.9%. Moreover, the growth in the test on NCI-H522 lung was 98.1%; in the test with A549/ATCC NSCLC it was 112%; with 786-0 renal it was 93.5%; with COLO 205 colon, 116%.

With `O=S(Cc1ccccc1)/C(=C/NC(=S)Nc1cc(Cl)ccc1Cl)c1ccccc1` (stereo not given), the growth with NCI-H23 lung was 97.1%; in the test on NCI-H226 lung it was 101%; in the test on NCI-H322M lung, 93.7%; in the test on HOP-62 NSCLC, 92.8%; in the test on NCI-H460 lung, 107%; with HOP-92 NSCLC it was 101%. The growth is 85% with NCI-H522 lung, 96.8% in the test on A549/ATCC NSCLC, 102% in the test with 786-0 renal and 109% in the test on COLO 205 colon.

`COc1cccc(C(=O)O)c1OC`: the growth in the test on NCI-H23 lung is 109%; in the test with NCI-H226 lung, 89.8%; in the test on NCI-H322M lung, 95.6%; with HOP-62 NSCLC it was 89.4%; with NCI-H460 lung, 101%; in the test on HOP-92 NSCLC, 92.5%. Besides, the growth is 87.2% with NCI-H522 lung, 98.1% in the test with A549/ATCC NSCLC, 96% with 786-0 renal and 101% with COLO 205 colon.

For the origin of these results see PubChem BioAssay (NCI).
